Measured values taken from PubChem BioAssay AID1159580 (chemical genetic matrix, 2015).
Several values for one entry are separate records, joined by “and”; a condition that tells them apart may be missing. Equal entries are not always repeated. Out of some 5,500 compounds screened, about 2,000 (36%) were called active. About 18% were inconclusive and are not listed. No stated cut-off is given here; in the data, active means normalized growth mostly below about 0.91 (no sharp cut-off); inconclusive means no clear call, values can overlap the other calls; inactive means mostly above about 0.92. This is one part of the list.

Assay: chemical genetic growth profiling, strain panel (AID 1159580);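 further: tested at 20 µM; growth read once vehicle control cultures reached saturation at 30 °C; 1 = growth at the plate median or of vehicle wells; lower values mean less growth of the strain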
Details: S. cerevisiae deletion strains, growth OD

Measured: normalized growth

NC1=NCCN1CC(=O)O
inactive: locus YAL013W, strain DEP1, hits give low values 0.99 | locus YAL021C, strain ccr4, hits give low values 1.02 | locus YAL026C, strain drs2, hits give low values 1.02 | locus YAL030W, strain snc1, hits give low values 1.03 | locus YBL061C, strain skt5, hits give low values 1.01 | locus YBR009C, strain hhf1, hits give low values 1 | locus YBR021W, strain FUR4, hits give low values 1 | locus YBR023C, strain chs3, hits give low values 1.01 | locus YBR171W, strain sec66, hits give low values 1.01 | locus YBR229C, strain ROT2, hits give low values 0.96 | locus YBR231C, strain swc5, hits give low values 1.01 | locus YBR279W, strain paf1, hits give low values 1.01 | locus YCL011C, strain gbp2, hits give low values 1.04 | locus YCL016C, strain dcc1, hits give low values 1.01 | locus YCL029C, strain bik1, hits give low values 0.997 | locus YCL069W, strain vba3, hits give low values 1.01 | locus YCR088W, strain abp1, hits give low values 1.02 | locus YDL005C, strain med2, hits give low values 1.01 | locus YDL035C, strain GPR1, hits give low values 0.989 | locus YDL040C, strain nat1, hits give low values 1.01 | locus YDL074C, strain BRE1, hits give low values 0.924 | locus YDL101C, strain DUN1, hits give low values 0.961 | locus YDL134C, strain PPH21, hits give low values 1.01 | locus YDL185W, strain tfp1, hits give low values 0.986 | locus YDL192W, strain arf1, hits give low values 0.992 | locus YDR001C, strain nth1, hits give low values 1.01 | locus YDR069C, strain doa4, hits give low values 1.02 | locus YDR101C, strain arx1, hits give low values 0.996 | locus YDR137W, strain rgp1, hits give low values 1.04 | locus YDR150W, strain NUM1, hits give low values 0.986 | locus YDR159W, strain sac3, hits give low values 0.958 | locus YDR162C, strain NBP2, hits give low values 0.99 | locus YDR195W, strain ref2 1.02 | locus YDR297W, strain sur2, hits give low values 1 | locus YDR318W, strain mcm21, hits give low values 0.995 | locus YDR334W, strain swr1, hits give low values 1.01 | locus YDR335W, strain msn5, hits give low values 1.01 | locus YDR388W, hits give low values 0.989 | locus YDR392W, strain spt3, hits give low values 0.86 | locus YDR502C, strain sam2, hits give low values 0.988 | locus YEL003W, strain gim4, hits give low values 0.996 | locus YEL037C, strain rad23, hits give low values 1.02 | locus YEL061C, strain CIN8 (second series), hits give low values 1.03 | locus YEL061C, strain CIN8, hits give low values 0.981 | locus YER015W, strain faa2, hits give low values 1.02 | locus YER016W, strain bim1, hits give low values 1.03 | locus YER110C, hits give low values 0.988 | locus YER111C, strain swi4, hits give low values 1.03 | locus YER155C, strain BEM2 (second series), hits give low values 0.911 | locus YER155C, strain BEM2, hits give low values 1 | locus YER167W, strain BCK2, hits give low values 0.984 | locus YFR010W, strain ubp6, hits give low values 1.01 | locus YGL078C, strain dbp3, hits give low values 0.997 | locus YGL086W, strain mad1, hits give low values 0.98 | locus YGL167C, strain pmr1, hits give low values 1.01 | locus YGL173C, strain kem1, hits give low values 1 | locus YGL227W, strain vid30, hits give low values 1.04 | locus YGL240W, strain doc1, hits give low values 1 | locus YGL248W, strain PDE1, hits give low values 0.971 | locus YGL253W, strain hxk2, hits give low values 1.01 | locus YGR135W, strain pre9, hits give low values 1.01 | locus YGR229C, strain SMI1, hits give low values 1.02 | locus YGR252W, strain gcn5, hits give low values 1.01 | locus YHR013C, strain ard1, hits give low values 0.996 | locus YHR027C, strain rpn1, hits give low values 1.02 | locus YHR030C, strain SLT2, hits give low values 0.998 and 0.992 | locus YHR079C, strain IRE1 (second series), hits give low values 0.997 | locus YHR079C, strain IRE1, hits give low values 0.992 | locus YHR094C, strain hxt1, hits give low values 0.995 | locus YHR129C, strain ARP1, hits give low values 0.999 | locus YHR142W, strain chs7, hits give low values 0.992 | locus YHR200W, strain rpn10, hits give low values 0.99 | locus YIL066C, strain RNR3, hits give low values 0.966 | locus YIL073C, strain SPO22, hits give low values 1.07 | locus YIL125W, strain kgd1, hits give low values 0.984 | locus YIR030C, strain dcg1, hits give low values 0.994 | locus YJL092W, strain hpr5, hits give low values 1.01 | locus YJL095W, strain BCK1 (second series), hits give low values 1.02 | locus YJL095W, strain BCK1, hits give low values 0.969 and 0.972 | locus YJL115W, strain asf1, hits give low values 1.02 | locus YJL129C, strain trk1, hits give low values 1 | locus YJL134W, strain LCB3, hits give low values 0.988 | locus YJL154C, strain vps35, hits give low values 1.02 | locus YJL164C, strain tpk1, hits give low values 0.986 | locus YJL166W, strain qcr8, hits give low values 1 | locus YJL168C, strain set2, hits give low values 0.989 | locus YJL187C, strain SWE1 (second series), hits give low values 0.964 | locus YJL187C, strain SWE1, hits give low values 1
